Screens (PubChem BioAssay)
PLCg1 inh: blocks human PLC-gamma1 enzyme activity; purified PLC-gamma1, fluorogenic substrate, fluorescence; inhibition, % at 12.2 µM; actives 0.84% (n = 370,000); in the data active means inhibition above about 9.5%
LEDGF integ inh: blocks HIV-1 LEDGF/p75-dependent DNA integration | TR-FRET IN-LEDGF/p75 DNA integration, Eu/Cy5 | inhibition, % at 3.7 µM | actives 0.64% (n = 370,000) | AID 743269;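 active means inhibition above the screen-wide mean plus 3 SD, cut at about 13% in these data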;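 further: signal is the Cy5 over europium emission ratio at 671 and 618 nm; 0% = plate median of compound wells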
MBD2 DNA inh: MBD2-methylated oligo binding inhibition. Q9UBB5. TR-FRET, MBD2 binding to methylated oligonucleotide. inhibition, % at 4.4 µM. actives 0.31% (n = 370,000). AID 686964; in the data active means inhibition above about 13%
Target sequence (Q9UBB5 whole entry, looked up): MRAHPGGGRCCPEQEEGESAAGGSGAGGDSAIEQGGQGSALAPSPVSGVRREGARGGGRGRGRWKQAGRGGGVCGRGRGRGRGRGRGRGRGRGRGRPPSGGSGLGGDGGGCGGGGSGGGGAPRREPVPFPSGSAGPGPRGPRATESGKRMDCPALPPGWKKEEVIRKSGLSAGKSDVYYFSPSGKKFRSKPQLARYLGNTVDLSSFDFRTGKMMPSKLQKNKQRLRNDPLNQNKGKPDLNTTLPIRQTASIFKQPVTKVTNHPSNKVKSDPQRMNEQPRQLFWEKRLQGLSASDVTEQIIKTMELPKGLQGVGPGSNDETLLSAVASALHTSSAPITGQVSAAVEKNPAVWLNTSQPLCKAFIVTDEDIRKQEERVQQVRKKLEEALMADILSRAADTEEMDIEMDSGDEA
PLC-beta3 inh: inhibitors of human phospholipase C beta3; actives 0.18% (n = 370,000); inhibition, % at 12.2 µM; AID 720704; Purified PLC-beta3, fluorogenic substrate, fluorescence; in the data active means inhibition above about 11%;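 further: 0% = median of compound wells on plate and 100% = full blocker control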
UHRF1 MBD2 ctr: blocks human UHRF1 binding to methylated DNA. Q96T88. UHRF1 binding to methylated oligo, TR-FRET. inhibition, % at 4.4 µM. actives 0.75% (n = 370,000). AID 687016; in the data active means inhibition above about 21%;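 further: UHRF1 SRA domain binding a hemimethylated CpG hairpin DNA probe; 0% = median of test compound wells and 100% = reference inhibitor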
* = called active by the depositor. Compounds with a hit are over-represented: about 2.4% of the library has one in this group of screens.

SMILES | PLCg1 inh | LEDGF integ inh | MBD2 DNA inh | PLC-beta3 inh | UHRF1 MBD2 ctr
COc1ccc(-c2noc(CNC(=O)Nc3ccc(F)cc3)n2)cc1 | -1.4 | -3.1 | 3.5 | -1.3 | 65.2*
CC(=O)C1(C(=O)NC2CCCC2)CC(c2ccccc2C(F)(F)F)=NO1 (stereo not drawn) | 0.1 | -1.1 | 0.5 | 3.0 | -1.7
Cc1cccc(NC(=O)c2ccc(CN3CCc4ccccc4C3)cc2)c1C | 1.3 | -0.3 | -4.4 | 3.4 | 3.4
Cc1cc(C)c2nc(NNC(=O)c3ccc(S(=O)(=O)N4CCc5ccccc5C4)cc3)sc2c1 | -73.5 | 19.6* | -2.4 | -95.3 | -3.1
COC1=CC(=Cc2c(N)n3nc(CC(=O)N4CCCCC4)sc3nc2=O)C=C(OC)C1=O | -31.6 | -0.4 | 11.9 | -48.3 | 32.1*
COC(=O)c1ccc2nc(-c3cccc(Cl)c3)c(Cc3ccsc3)n2c1 | -48.1 | -1.5 | 9.1 | -66.9 | 22.4*
Fc1ccc(CC2CCN(c3ncnc4sccc34)CC2)cc1 | -3.2 | 1.8 | 0.8 | -4.2 | 2.8
COc1ccccc1/C=C/C=N/n1c(C)nnc1C | -36.0 | 2.9 | 0.8 | -52.6 | 67.9*
CCOC(=O)C1=CN(Cc2cccc(F)c2)S(=O)(=O)N(CC)C1c1ccc(Br)cc1F (stereo not drawn) | 6.2 | 12.1 | 13.0 | 5.4 | 21.2*
Cc1nc(Cl)c(C(=O)NC(C)(C)C)c(C)c1Cl | 0.8 | -4.1 | 4.3 | 1.2 | 47.0*
CCOC(=O)N1CCN(C(=O)CCNS(=O)(=O)c2ccccc2)CC1 | -0.5 | 0.0 | 0.9 | -5.0 | 21.6*
C[C@H](CS)C(=O)N1CCC[C@H]1C(=O)O | -1.9 | 84.3* | 3.1 | 2.5 | 1.4
COC(=O)c1ccccc1-c1ccc(/C=C2\C(=O)N(c3ccccc3)N=C2c2ccccc2)o1 | 0.4 | -1.3 | -4.1 | 1.6 | -5.2
O=C(CNC(=O)c1ccc(-c2ccccc2)cc1)OCc1ccc(Br)cc1 | 0.7 | 3.1 | 6.3 | 3.9 | 25.6*
COc1ccccc1N1CCN(c2ccc3cc(S(=O)(=O)N4CCCCC4)ccc3n2)CC1 | -17.8 | 1.8 | -1.4 | -31.0 | 3.4
Cc1nc(SCC(N)=O)[nH]c(=O)c1C | 1.3 | 0.0 | 1.6 | 1.9 | 1.1
CCOc1ccc(CCNC(=O)c2ccccn2)cc1OCC | 0.0 | -0.9 | -2.2 | 1.6 | -2.4
CC(C)OCCCNC(=S)NNC(=O)C(c1ccccc1)c1ccccc1 | 1.5 | -3.2 | 2.5 | 0.2 | 22.0*
CNC(=O)COC(=O)c1cc(SC)ccc1Cl | -7.8 | -1.0 | -1.5 | -20.5 | 26.4*
O=C(CCl)Oc1ccc2occ(C(=O)c3cccs3)c2c1 | 7.6 | 12.3 | 13.1 | 7.8 | 28.8*
CCC(OC(=O)c1ccco1)C(=O)NCc1ccc(C)cc1 (stereo not drawn) | 0.2 | 0.4 | 4.8 | -1.1 | 2.5
C#CCN1CC(N(C)CCOC(=O)CC2C=CCC2)CS1(=O)=O (stereo not drawn) | -0.9 | -1.0 | -2.6 | -0.1 | -0.4
CCOC(=O)c1c(/N=C/N(C)C)sc2c1CCC2 | 5.3 | -0.8 | 4.0 | -1.1 | 95.3*
CCOC(=O)C1CCCN(Cc2cc(=O)oc3cc(C)c(C(C)C)cc23)C1 (stereo not drawn) | -3.0 | 0.5 | -0.5 | -3.5 | 26.4*
COc1ccc(-n2c(COc3ccc(C)cc3)nnc2SCC(=O)c2ccc(-c3ccccc3)cc2)cc1 | 1.9 | 4.6 | -6.0 | 1.1 | -1.4
SMILES | PLCg1 inh | LEDGF integ inh | MBD2 DNA inh | PLC-beta3 inh | UHRF1 MBD2 ctr
Cc1ccc2oc(Nc3nc(-c4ccccc4)cc(=O)[nH]3)nc2c1 | -0.7 | -4.5 | -7.2 | 1.9 | 75.0*
COc1cccc(CNC(=O)Cn2c(-c3ccccc3)cc(C(C)=O)c2C)c1 | 0.0 | -3.4 | 1.1 | -0.4 | 0.2
O=C(OCc1cn(Cc2ccccc2C(F)(F)F)nn1)N1CCOCC1 | 3.0 | 2.3 | -2.2 | 2.7 | 7.9
O=S(=O)(c1cc2ccccc2s1)n1c(CN2CCOCC2)nc2ccccc21 | 0.8 | 5.4 | -4.8 | -1.9 | -0.2
CC(C)(C)Cc1c(-c2ccc(F)cc2)nc2ccc(Br)cn12 | 6.5 | 0.7 | -3.4 | 5.9 | 20.8*
CC1(Cc2c(Cl)cccc2Cl)C(=O)Nc2cc(-c3ccccc3Cl)ccc21 (stereo not drawn) | 1.0 | 1.1 | 3.6 | -1.7 | -1.7
CC(C)C[C@@H]1COc2cc(Br)ccc2S(=O)(=O)N1Cc1cn(Cc2ccco2)nn1 | 1.0 | -0.6 | 1.8 | 1.6 | -3.2
COC(=O)c1ccc2nc(-c3cccc(Cl)c3)c(Cc3cccc(Cl)c3)n2c1 | -4.5 | 0.8 | 5.2 | -6.6 | 23.1*
COc1ccc(C2C(C(=O)N3CCOCC3)CC(=O)N2c2ccc(OC)cc2)cc1 (stereo not drawn) | -2.1 | -0.1 | 3.3 | -1.2 | 0.3
C#CCN(Cc1cccc(F)c1)C(=O)c1nnc2c3cc(F)ccc3n(S(=O)(=O)c3ccc(OC)cc3)c2n1 | -3.0 | 1.1 | -0.6 | -3.8 | -0.5
COc1ccccc1CCC[C@@H](CCS(=O)(=O)C(C)C)CC1CCCCC1 | -0.2 | -3.3 | 2.9 | -0.8 | 1.1
Cc1ccc(N(C)S(=O)(=O)c2ccc(-c3cnc(C4CC4)o3)cc2)cc1 | -1.8 | 1.5 | 5.5 | -9.0 | 22.5*
N#Cc1cn(CC(=O)NCC2CCCO2)c2ccccc12 (stereo not drawn) | 0.1 | -2.0 | 2.9 | -0.5 | 22.7*
Nc1nc(-c2ccco2)cs1 | -2.8 | 6.4 | 3.8 | -7.5 | 2.9
COc1cccc(-c2cc3nc(NCCCN(C)C)n(C)c(=O)c3s2)c1 | -15.0 | 5.8 | -4.4 | -18.8 | 2.0
CSc1ccc(Cl)c(C(=O)OCC(=O)NCC(C)C)c1 | -13.3 | -2.6 | 3.1 | -14.1 | 0.2
CCOC(=O)c1ccc(NC(=O)c2cc3ccccc3o2)cc1 | -11.5 | 1.1 | 3.0 | -18.4 | 25.5*
CC(O)(CC(=O)CC(=O)c1ccccc1)c1ccccc1 (stereo not drawn) | 0.6 | 2.0 | -0.1 | 1.7 | 43.3*
Nc1nc2ncc(C(=O)c3cc(F)ccc3O)cc2s1 | -4.3 | -3.4 | 6.8 | -14.2 | 21.5*
CNC1=C(N(C(C)=O)c2ccc(Br)cc2)C(=O)c2ccccc2C1=O | 5.7 | 23.4* | -19.8 | 4.8 | 0.3
Cc1ccc(-c2cc(-c3nnc(SCC(=O)Nc4ccccc4-c4ccccc4)n3N)[nH]n2)cc1 | 2.0 | 5.1 | 2.6 | -2.1 | -2.5
